Screens deposited in PubChem by several laboratories.
Hits are enriched below; roughly 1.8% of the tested compounds scored in any of these assays.
Sa RN4220 lethal – kills Staphylococcus aureus RN4220; S. aureus RN4220 growth, OD600, 16 h; inhibition, % (no concentration beside the values); 0.33% of 330,000 active; AID 1259311; in the data active = inhibition above about 85%;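 also: plate controls were untreated cells for no effect and reference antibiotic for full effect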
PrPC TRFRET – cell surface PrPC inhibition, primary TR-FRET screen; P04156; TR-FRET read-out; inhibition, % at 13.8 µM; 0.43% of 370,000 active; in the data active = inhibition above about 24%; also: 0% = median of the test wells and 100% = reference compound wells
DUSP3 inh – inhibitors of human VHR1 phosphatase (DUSP3); P51452; recombinant VHR phosphatase, pNPP absorbance; inhibition, % at 13.3 µM; 0.52% of 290,000 active; AID 1654; in the data active = inhibition above about 50%
Target sequence (P51452 whole entry, looked up): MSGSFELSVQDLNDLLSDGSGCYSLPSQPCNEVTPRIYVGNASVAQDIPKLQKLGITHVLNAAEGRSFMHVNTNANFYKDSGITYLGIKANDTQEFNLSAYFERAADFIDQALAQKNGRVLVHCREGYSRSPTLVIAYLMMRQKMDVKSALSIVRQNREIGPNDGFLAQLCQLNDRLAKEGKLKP
ugtP null kill – kills S. aureus RN4220 lacking UgtP. S. aureus RN4220 ugtP deletion, OD600 growth, 16 h. growth inhibition, % (test concentration not listed). 0.54% of 330,000 active; in the data active = growth inhibition above about 68%;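 also: plate controls were untreated wells for no effect and antibiotic for full effect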
PfHsp40 yeast – compounds rescuing yeast from Plasmodium falciparum HSP40 toxicity; 0.68% of 340,000 active; growth rescue, % at 12.5 µM; AID 504582; S. cerevisiae expressing PfHsp40, growth rescue, ATP luminescence; in the data active = growth rescue above about 28%, passing the limit was not always enough; inconclusive = no clear call, values can overlap the other calls;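 also: yeast W303a lacking pdr1 and pdr3 grown in galactose medium; growth measured after three days at 30 °C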
* hit, by the source's call; u = inconclusive; x = no result given.

SMILES	Sa RN4220 lethal	PrPC TRFRET	DUSP3 inh	ugtP null kill	PfHsp40 yeast
Cc1ccc(Cl)cc1N1CCN(C(=O)c2ccc3c(c2)CCN3S(C)(=O)=O)CC1	x	1	57*	x	0
O=S(=O)(/C=C/c1ccccc1)NC1CCCCCCC1	9	2	4	-19	70*
Cc1[nH]n(-c2ccccc2)c(=O)c1C=NNC(=O)C1COc2ccccc2O1 (stereo not given)	22	x	x	4	x
O=C(NC1CCS(=O)(=O)C1)C(=Cc1ccco1)NC(=O)c1ccccc1 (stereo not given)	8	x	x	4	x
C[C@]12CCC(=O)C=C1CCC1C2C(O)C[C@@]2(C)C1CC[C@]2(O)C(=O)CO (stereo not given in full)	6	x	x	-1	x
CON=CC(C#N)=Cc1cc(C(=O)c2ccc(F)cc2)cn1C	2	x	x	-2	x
C=CCNC1=C(Cl)C(=O)c2ccccc2C1=O	95*	-39	4	90*	0
CCCNC(=O)c1ccc2c(=O)c(O)c(-c3ccc(C)cc3)[nH]c2c1	x	-4	-4	x	-1
CSc1ccccc1OCc1cc(C(=O)NC2CCc3ccccc32)no1 (stereo not given)	0	1	51*	4	1
CN1/C(=C/c2cccc[n+]2CCO)Sc2ccccc21	-5	-12	-3	-1	-1
COC(=O)[C@@]12CCCCN1C(c1ccc(-c3ccc(Cl)c(Cl)c3)c(OC)c1)C1C(=O)N(C)C(=O)C12 (stereo not given in full)	4	x	x	2	x
COc1ccc(/C=C/C(=O)OCC(=O)NC2CCCCC2C)c(OC)c1 (stereo not given)	5	-3	x	87*	0
COc1ccc(Oc2coc3cc(OC(=O)/C=C/c4ccccc4)ccc3c2=O)cc1	10	-4	13	17	95*
COc1ccc(N(CC(=O)NN=Cc2ccc(C(=O)O)cc2)S(=O)(=O)c2ccc(NC(C)=O)cc2)cc1	1	x	x	0	x
CC(CNC(=O)C1CCCCC1)NC(=O)C1CCCCC1 (stereo not given)	1	-7	5	2	80*
COc1ccc(N2C(=O)N3C(c4ccc(Cl)cc4)C4C(=O)N(C5CCCCC5)C(=O)C4[C@]3(C)C2=O)cc1 (stereo not given in full)	3	x	x	-2	x
O=C(c1cccc(COc2ccc(Cl)cc2Cl)c1)N1CCN(c2ccccn2)CC1	0	6	0	-31	28*
O=C(NN=Cc1cc(Br)cc(Br)c1O)c1cccc(S(=O)(=O)N2CCOCC2)c1	-1	x	x	-4	x
CCn1c(O)c(C2=c3ccccc3=NC2=O)c2cc(Br)ccc21	100*	-7	26	101*	x
CCc1nnc(NC(=O)c2nn(-c3ccccc3)nc2C)s1	1	1	9	0	-1
CCCOc1ccc(C=NNc2ccccc2[N+](=O)[O-])c(O)c1	5	x	x	8	x
O=C(N/N=C/c1ccc([N+](=O)[O-])s1)c1ccccc1	x	-42	23	x	150*
COc1cc(C=NNC(=O)c2cc[n+]([O-])cc2)cc(OC)c1OC	1	x	x	8	x
CN(C)S(=O)(=O)Oc1cccc(C(=O)Nc2ccccc2Cl)c1	2	4	7	10	0
COc1cc(Br)cc(/C=C/c2ccc3cccc(O)c3n2)c1O	-8	-20	x	4	0
SMILES	Sa RN4220 lethal	PrPC TRFRET	DUSP3 inh	ugtP null kill	PfHsp40 yeast
CC(C)C(NC(=O)c1ccc2c(c1)OCO2)C(=O)NN=Cc1cccs1 (stereo not given)	1	x	x	4	x
O=C(CC1CC=CCCC(Cc2ccc(F)cc2)C(=O)OC(c2ccccc2)CNC1=O)NC(CO)Cc1ccccc1 (stereo not given)	7	x	x	-1	x
COc1cc2c(cc1OC)-c1c(OC)c(OC)cc3c1C(C2)[N+](C)(C)CC3 (stereo not given)	25	x	x	27	x
O=C(C1=CC(C2CC2)CC(OCc2ccc(CO)cc2)O1)N1CCN(Cc2ccc3c(c2)OCO3)CC1 (stereo not given)	7	x	x	2	x
Cc1cc([N+](=O)[O-])c2ccccc2[n+]1[O-]	8	x	4	77	127*
CCOC1OC(C(=O)N2CCCCCCC2)=CC(C2CCCCC2)C1CCCO (stereo not given)	8	x	x	4	x
CCc1nc(NC(Cc2c[nH]c3ccccc23)C(=O)O)c2oc3ccccc3c2n1 (stereo not given)	4	x	x	3	x
O=C1C2C(C=Cc3ccccc3)N3C(=O)CN(Cc4ccccn4)C(=O)[C@@]3(Cc3ccccc3)C2C(=O)N1c1ccccc1 (stereo not given in full)	5	x	x	-3	x
CCc1cc(CNC(=O)c2ccc(OC)c(OC3CCN(C(C)C)CC3)c2)on1	-3	-3	57*	-5	0
NC1=NC[C@H](Cc2ccc(O)cc2)N1CCc1cc(C(F)(F)F)cc(C(F)(F)F)c1	x	11	15	x	0
Cc1ccc(-n2ncc3c2CC(C)(C)CC3NC(=O)c2c(C)noc2C)cc1 (stereo not given)	5	1	-6	13	91*
COc1ccc(Br)cc1S(=O)(=O)NCCN1CCOCC1	4	5	57*	3	1
CNC(=S)NN=Cc1c(C)nn(-c2ccc(F)cc2)c1Cl	3	x	x	5	x
Cc1noc(C)c1NC(=O)Nc1cccc2c1OC(CN(C)S(C)(=O)=O)C(C)CN(C(C)CO)C2=O (stereo not given)	2	x	x	1	x
FC(F)Sc1ccc(NC(=S)NCC2CCCCC2)cc1	99*	6	6	100*	0
CC1CC(C)CN(C(=O)c2cccc(S(=O)(=O)Nc3cc(C(F)(F)F)ccc3Cl)c2)C1 (stereo not given)	12	10	-10	27	225*
COCCCNc1oc(-c2ccccc2F)nc1C#N	1	1	29	1	34*
CCOC(=O)C1C2COc3ccc(C)cc3C2N2C(=O)c3cc(F)ccc3NC(=O)[C@@]12C (stereo not given in full)	6	x	x	7	x
CCCCC(=O)NC(c1ccc(N(CC)CC)cc1)c1ccc2cccnc2c1O (stereo not given)	x	6	30	x	129*
O=C1C(=O)N(CCN2CCOCC2)C(c2ccccn2)/C1=C(/O)c1ccc(F)cc1 (stereo not given)	4	-10	17	-3	55*
COc1ccc(C2Nc3ccccc3C(=O)N2NC(C)=O)c(OC)c1 (stereo not given)	1	7	53*	2	-2
C#CCOCCOCCOCCNc1nc(N2CCN(C(=O)C(CCC(=O)O)n3cc(C(N)CC(C)C)nn3)CC2)nc(N2CCN(C(=O)C(CCC(=O)O)n3cc(C(N)CC(C)C)nn3)CC2)n1 (stereo not given)	4	x	x	1	x
CNc1ccc2oc(CC3O[C@@]4(CCC3C)OC(C(C)C(=O)c3ccc[nH]3)C(C)CC4C)nc2c1C(=O)O (stereo not given in full)	96*	x	x	100*	x
O=C(NC1CCCCC1)C(O)C(O)C(=O)NC1CCCCC1 (stereo not given)	4	x	x	-1	x
Cc1ccc(O)c(C(=O)CC(=O)c2ccc(Cl)cc2)c1	100*	-3	-2	101*	-2
CCc1ccc(CNC(=O)Cc2ccc(NC(=O)C3=C(C)OCCS3)cc2)cc1	x	11	51*	x	-1
Cc1ccc(S(=O)(=O)N2[C@@H](c3ccccc3)C(C(=O)O)=CC[C@H]2c2ccc(C(C)C)cc2)cc1	x	5	x	x	133*
CNc1ccc2oc(C[C@H]3O[C@@]4(CC[C@H]3C)O[C@H]([C@H](C)C(=O)c3ccc[nH]3)[C@H](C)C[C@H]4C)nc2c1C(=O)O	x	-5	18	x	143*
